From PubChem
KCNH2 3.1 block = inhibitors of human KCNH2 3.1 potassium channel isoform | U2OS KCNH2 3.1, thallium flux FluxOr; stronger effect = lower value | activity change, % (tested at about 1.8 µM) | actives 0.95% (n = 340,000);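 active means maximum activity change below -70%; inconclusive means maximum activity change from -70% to -50%; inactive means maximum activity change above -50%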;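 further: thallium influx rate constant from kinetic fluorescence after stimulation buffer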
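Thallium flux read-out: FluxOr dye with Red40 quencher in HBSS/HEPES, 45 min at RT. Rate constants from kinetic reads were normalized to positive and negative DMSO controls. Cells: U2OS virally expressing the 3.1 isoform.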
GLS inhibitor = inhibitors of human glutaminase (GLS). GLS enzymatic activity, qHTS titration. Potency, µM (top dose mostly 45.5 µM), usual class: inhibitors. actives 0.21% (n = 410,000)
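hKGA in 45 mM KH2PO4 pH 8.2, 0.02% Tween-20 with pin-transferred compounds; 1 mM L-glutamine (stock) plus glutamate oxidase/HRP/Amplex Red coupling added. Fluorescence read initially and after 30 min at RT.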
HEK293 tox = cytotoxicity counter-screen for GLP-1 receptor inverse agonists; HEK293 cAMP-luciferase reporter cells, luminescence, 24 h; AID 624418; Potency, µM (doses to about 38.3 µM), actives largely listed as inhibitors; actives 0.13% (n = 410,000);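 further: loss of luciferase light is scored as toxicity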
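Luminescence readout: signal drop marks cytotoxicity. Plated cells grew 12 h at 37 °C, 5% CO2, received 23 nL compound for 24 h, then got luciferase reagent, read after 12 min at RT.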
GLP-1R agonist = GLP-1 receptor (human) agonism | P43220 | HEK293 GLP-1R CRE-luciferase, luminescence, 4-6 h; cells express a hypersensitive GLP-1R form | Potency, µM (titrated, usually from 45.6 µM), hits mostly activators | actives 0.007% (n = 380,000) | AID 624172
Target sequence (P43220 whole entry, looked up): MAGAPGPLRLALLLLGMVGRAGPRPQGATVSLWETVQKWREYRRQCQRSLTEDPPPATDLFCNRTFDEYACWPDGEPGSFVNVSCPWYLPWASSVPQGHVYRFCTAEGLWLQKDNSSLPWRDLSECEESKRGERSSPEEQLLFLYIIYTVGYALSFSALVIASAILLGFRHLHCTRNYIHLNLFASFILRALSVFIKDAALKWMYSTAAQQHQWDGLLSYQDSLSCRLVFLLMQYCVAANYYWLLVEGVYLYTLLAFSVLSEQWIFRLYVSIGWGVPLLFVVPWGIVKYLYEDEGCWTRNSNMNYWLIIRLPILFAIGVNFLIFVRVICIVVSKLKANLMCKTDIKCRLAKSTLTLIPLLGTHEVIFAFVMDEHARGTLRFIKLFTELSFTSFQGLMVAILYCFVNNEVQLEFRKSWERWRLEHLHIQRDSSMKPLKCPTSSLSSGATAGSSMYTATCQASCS
KCNH2 WT inh = inhibitors of human wildtype KCNH2 potassium channel. actives 0.37% (n = 340,000). U2OS, BacMam KCNH2, thallium flux FluxOr; stronger effect = lower value. activity change, % at 1.84 µM;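 active means maximum activity change below -70%; inconclusive means maximum activity change between -70% and -50%; inactive means maximum activity change above -50%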
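U2OS cells were transduced with wild-type KCNH2 virus (2.03 x 10^8 / mL) for 4 h at room temperature, then cultured overnight at 37 C. Thallium flux was read with FluxOr dye. Rate constants were normalized to DMSO controls.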
GLP-1R inv ag = inverse agonists of human GLP-1 receptor; P43220; HEK293 GLP-1R CRE-luciferase, luminescence, 24 h; GLP-1R form is constitutively active; Potency, µM (titrated, usually from 38.3 µM), hits mostly inhibitors; actives 1.6% (n = 410,000); AID 624417; further: nearly all actives have a fitted effect of over 55% in size
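Using stably transfected HEK293 (constitutively active GLP-1R, cAMP-luciferase reporter), compounds were incubated 24 hr and luciferase measured by luminescence.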
A number is an active result; . = inactive; ? = inconclusive; / = not tested or not shown; ! = not active in a repeat. In the library only some 2.8% were active in any assay of this set; here they are far more common. Unless noted, the call rests on the fitted dose curve; in most records, active means well fitted curve in the direction sought with a large enough effect; inconclusive means small, poorly fitted or top-dose-only effect, or another doubt; inactive means no such curve, though single readings can be large; an effect the other way counts as inactive or inconclusive.

SMILES | KCNH2 3.1 block | GLS inhibitor | HEK293 tox | GLP-1R agonist | KCNH2 WT inh | GLP-1R inv ag
CCC(C)(C)C1CCC2(CC1)NC(=O)N(CC(=O)NC(C)CCc1ccccc1)C2=O (centres undefined) | . | . | . | . | . | 3.5µM
COc1ccc(S(=O)(=O)c2c(Nc3ccc(C)cc3)sc(C(=O)c3ccc4c(c3)OCO4)c2N)cc1 | / | . | . | / | / | .
Cc1ccc2c(CN(Cc3ccccc3)Cc3ccccc3)cc(=O)oc2c1 | / | . | . | . | / | ?
Cc1cccc(/C=C/c2onc(C)c2S(=O)(=O)N2CCC(C(=O)N3CCC(C)CC3)CC2)c1 | . | . | . | . | . | 2.82µM!
CCn1nc(NC(=O)C(C)(C)C)c2cc3cccc(C)c3nc21 | . | . | . | . | . | 10µM
Cc1nn(-c2nc3ccccc3[nH]2)c(=O)c2ccccc12 | . | . | . | . | . | .
COc1cccc(C(NC(C)=O)c2ccc3cccnc3c2O)c1 (centres undefined) | . | . | . | . | -82 | ?
Cc1cc(N2CCN(c3nc4ccccc4s3)CC2)n2ncnc2n1 | -71.8 | . | . | . | . | .
COC(=O)c1[nH]c2ccc(Cl)cc2c1NC(=O)CN1CCC(C(N)=O)CC1 | . | . | . | . | . | .
CC(C)N(C(=O)c1sc2cc([N+](=O)[O-])ccc2c1Cl)C(C)C | . | . | . | . | . | .
C=C(C)CNC(=S)N/N=C/c1ccco1 | . | . | ? | . | . | 4.5µM
OC(COc1ccc(Br)cc1)CN1CCC(Cc2ccccc2)CC1 (centres undefined) | -104 | . | ? | . | -117 | ?
COc1ccc(/C(N)=N/OC(=O)CC2CCCCC2)cc1 | . | . | . | . | . | .
COc1ccc2c(c1)[C@H]1[C@H](CO2)[C@H](c2ccccc2)[C@]2(C)C(=O)Nc3ccc(Br)cc3C(=O)N12 | -86 | . | . | . | . | 5.6µM
CC(C)[C@@H](NC(=O)OC(C)(C)C)c1cc(C(=O)c2c(-c3ccccc3)[nH]c3ccccc23)c(N)s1 | / | / | . | / | / | 7.1µM
Cc1ccc(S(=O)(=O)NCC2CCC(C(=O)NCCc3ccccc3)CC2)cc1 (centres undefined) | / | . | . | / | / | .
O=C(CN1CCN(C(=O)c2cccc(-n3cnnn3)c2)CC1)Nc1ccccc1Cl | -73 | . | . | . | . | .
COc1ccc(OC)c(CNC(=O)c2ccc(NC(=O)c3nsc4ccccc34)cc2)c1 | / | . | . | / | / | .
c1ccc(OCCN2CCNCC2)cc1 | . | . | . | . | . | .
CN1CCC(N(C)S(=O)(=O)c2ccc(NC(=O)COc3cccc(C(F)(F)F)c3)cc2)CC1 | . | . | . | . | . | 11.2µM
CC(=O)c1ccccc1Oc1cc(NN2CCCCC2)c([N+](=O)[O-])cc1[N+](=O)[O-] | . | . | . | . | . | ?
COC(=O)c1[nH]c2ccc(C)cc2c1NC(=O)CN1CCN(c2ccc(F)cc2)CC1 | . | . | . | . | . | 4µM
CCc1ccc(NC(=O)C(=O)NCCN2CCN(Cc3ccc([N+](=O)[O-])cc3)CC2)cc1 | -106 | . | . | . | -91 | .
Cc1ccc(C(=O)Nc2ccccc2C(=O)N2CCN(c3ccccc3)CC2)cc1 | . | . | . | . | . | ?
Cc1ccc(-c2nn(-c3ccccc3)cc2C2SCC(=O)N2Cc2ccccc2)o1 (centres undefined) | . | . | . | . | . | 11µM
COc1ccc(C)cc1NC(=O)CSc1nc(=O)n(Cc2ccccn2)c2c1CCC2 | / | . | . | / | / | .
COc1ccc(N(Cc2ccccc2)C(=O)c2nc(S(C)(=O)=O)ncc2Cl)cc1 | / | . | ? | / | / | 10µM
Cc1ccccc1-n1c(SCC(=O)N2CCOCC2)nc(O)c(Cc2ccccc2)c1=O | . | . | . | . | . | .
CSc1nc(-c2cccs2)c(C#N)c(=O)[nH]1 | . | . | . | . | -133.5 | .
Cc1c(NC(=O)c2ccc(Br)o2)cccc1-c1nc2ccccc2o1 | / | . | . | / | / | .
